This note sets out measurements from PubChem BioAssay (EPA / NIEHS).

Calls of active or inactive are those of the source. The calls were made as follows: active = hit-call score of the fitted dose curve at least 0.9, where 1 is the maximum; inactive = score below 0.9.

The nature of this test: CCTE_Mundy_HCI_Cortical_NOG_NeuriteCount: CCTE's Neurite Outgrowth Assay in rat cortical cells for Neurite Count, Mundy Lab (AID 2284212).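 Also: cells fixed about two days after chemical exposure began.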 The procedure: CCTE_Mundy_HCI_Cortical_NOG is a multiplexed, cell-based-readout assay that uses rat primary cortical cells with measurements taken at 50.33 hours after chemical dosing in a microplate: 96-well plate.CCTE_Mundy_HCI_Cortical_NOG_NeuriteCount is one of four components of the CCTE_Mundy_HCI_Cortical_NOG assay. It measures neurite outgrowth related to the number of neurites using High Content Imaging of fluorescently labelled markers.[…] Using a type of morphology reporter, loss -of-signal activity can be used to understand developmental effects.
Exposure starts 2 hours post-plating by adding 10 ul of the working solution to 90 ul of media in the wells for a 1/10 dilution. Forty-eight hours after chemical treatment cells are fixed by direct addition of 100 ul of warm (37C) Dulbecco's phosphate buffered saline (DPBS) fixative solution containing 8% paraformaldehyde, 8% sucrose, and 0.1% of 3 mg/ml Hoechst 33342 into each well. Primary antibodies are prepared by dilution in Immunocytochemical Staining Buffer (ISB), 10X Dulbecco's PBS, 0.1% Saponin, 5% Bovine Serum Albumin, 0.5% NaN3 (Sodium Azide) and betaIII-tubulin (rabbit anti-betaIII-tubulin, 1:800) followed by Alexa Fluor-488 secondary (1:500) to label neuronal cell bodies and neurites. A Cellomics ArrayScan VTi HCS Reader is used for automated image acquisition and analysis of neurite outgrowth.
Turning to `CC(C)(C)C(O)(CCc1ccc(Cl)cc1)Cn1cncn1` (configuration not stated), the compound was classed as inactive. Regarding `Nc1cc(Cl)cc(C(=O)O)c1Cl`, the compound was called inactive. Same read-out and setting: the value for `CCCCOC(=O)c1ccccc1C(=O)OCc1ccccc1` was “inactive”; that for `[O-][Cl+]O` was “inactive”. `CNC(=O)Oc1cccc2c1OC(C)(C)C2`: the compound was called inactive.

On to `CN(C)[C@@H]1C(=O)C(C(N)=O)=C(O)[C@@]2(O)C(=O)C3=C(O)c4c(O)cccc4[C@@](C)(O)[C@H]3C[C@@H]12`, for which the compound was classed as inactive. In general, AC50 refers to the concentration at which the activity in the assay is half-maximal. For `ClC1=C(Cl)C2(Cl)C3C(Cl)C=CC3C1(Cl)C2(Cl)Cl` (configuration not stated), the AC50 was 17.6 µM (active). Turning to `OCCOCCO`, the compound was called inactive. Still for that read-out and setting: the entry for `COP(=S)(OC)SCN1C(=O)c2ccccc2C1=O` is “inactive”; for `COC(=O)Nc1nc2ccccc2[nH]1` it is “inactive”; for `CC(C)COC(=O)c1ccccc1C(=O)OCC(C)C` it is “inactive”. Consider `CCC[CH2][Sn]([Cl])([CH2]CCC)[CH2]CCC`, for which the AC50 is 0.112 µM (active).
